Assay results published in PubChem BioAssay (Tox21).
Values joined by “and” are separate entries in the source; they are usually repeats but may differ in a detail not shown here. Identical values can stand only once. Records with an inconclusive call do not appear. Entries that show only a call come without a potency. Some compounds were tested as several samples or in several runs, with calls that do not always agree. Active and inactive are the calls of the source. Calls come from the whole dose curve; as a rule, active = well fitted curve in the direction sought with a large enough effect in the repeat runs; inconclusive = weak or mixed curves; inactive = no such curve, though single readings can be large; an effect the other way counts as inactive or inconclusive.

Tests used:
[1] = Human pregnane X receptor (PXR) small molecule agonists, qHTS cell viability counter screen (AID 1346977); note: nearly all actives have a fitted effect of over 50% in size; note: potency is the fitted concentration of half-maximal effect
In short: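 After a 5hr pre-incubation, PXR-Luc HepG2 cells received compounds plus positive control in DMSO and were kept 24hr at 37C. Cell viability was quantified by fluorescence from CellTiter-Fluor added for the final hour.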

[2] = Caspase-3/7 induction in HepG2 cells by small molecules, qHTS assay (AID 1346978); note: nearly all actives have a fitted effect of over 15% in size
In short: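 Wild-type HepG2 cells, 2,000/well, settled 5 hr at 37 C and 5% CO2, then compound-treated for 17 hr; caspase-3/7 activity read by luminescent Caspase-Glo 3/7 after 30 min at room temperature.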

[3] = Caspase-3/7 induction in CHO-K1 cells by small molecules, qHTS cell viability counter screen (AID 1346979); note: nearly all actives have a fitted effect of over 35% in size; note: potency is the fitted concentration of half-maximal effect
In short: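 Multiplexed with Caspase-Glo 3/7 in CHO-K1 cells, this counter screen added CellTiter-Fluor after 16hr of compound exposure and recorded fluorescence 1hr later.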

[4] = Caspase-3/7 induction in CHO-K1 cells by small molecules, qHTS assay (AID 1346980); note: nearly all actives have a fitted effect of over 15% in size
In short: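 Wild-type CHO-K1 cells exposed to compounds for 17hr at 37 C, 5% CO2. Caspase-3/7 activity then measured by Caspase-Glo 3/7 luminescence after 30min at room temperature.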

[5] = Caspase-3/7 induction in HepG2 cells by small molecules, qHTS cell viability counter screen (AID 1346981); note: series mostly up to about 92 µM; nearly all actives have a fitted effect of over 30% in size
In short: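 Wild-type HepG2 cells (2,000/well) were allowed to settle for 5 hr at 37 C, 5% CO2, then dosed with compounds in DMSO by pin transfer. After 16 hr at 37 C, CellTiter-Fluor was added and fluorescence read 1 hr later.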

[6] = biological target: Nuclear receptor subfamily 1 group I member 2 (Homo sapiens) (UniProt O75469); assay: Human pregnane X receptor (PXR) small molecule agonists, qHTS assay (AID 1346982); note: nearly all actives have a fitted effect of over 35% in size; note: potency is the fitted concentration of half-maximal effect
In short: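 PXR-Luc HepG2 cells (CYP3A4 promoter-driven luciferase) were seeded in medium with 5% charcoal-stripped FBS, left 5 hr at 37 C, then exposed to compounds in DMSO for 24 hr. Luminescence was read after ONE-Glo addition.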

[7] = biological target: Cytochrome P450 2D6 (Homo sapiens) (UniProt P10635); assay: Cytochrome P450 Family 2 Subfamily D Member 6 (CYP2D6) small molecule antagonists: luciferase reporter qHTS assay (AID 1671196); note: nearly all actives have a fitted effect of over 50% in size; note: potency is the fitted concentration of half-maximal effect
In short: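 CYP2D6 enzyme–substrate mix was held with compound for 10 min at room temperature, then NADPH regeneration solution was added and the reaction ran 1 h at room temperature. Luciferin product was detected by luminescence after 20 min with detection reagent.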

[8] = biological target: Cytochrome P450 2C19 (Homo sapiens) (UniProt P33261); assay: Cytochrome P450 Family 2 Subfamily C Member 19 (CYP2C19) small molecule antagonists: luciferase reporter qHTS assay (AID 1671197); note: nearly all actives have a fitted effect of over 65% in size; note: potency is the fitted concentration of half-maximal effect
In short: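 Light output is proportional to CYP2C19 activity: proluciferin substrate is converted to luciferin, then detected by a luciferin detection reagent that also stops the 1 h, 37C NADPH-driven reaction. Ketoconazole serves as positive control.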

[9] = biological target: Cytochrome P450 2C9 (Homo sapiens) (UniProt P11712); assay: Cytochrome P450 Family 2 Subfamily C Member 9 (CYP2C9) small molecule antagonists: luciferase reporter qHTS assay (AID 1671198); note: nearly all actives have a fitted effect of over 50% in size; note: potency is the fitted concentration of half-maximal effect
In short: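 P450-Glo proluciferin substrate with CYP2C9 enzyme; 10 min RT preincubation, then NADPH regeneration 1 h at 37C; luciferin detection reagent 20 min RT, luminescence in relative luminescence units.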

[10] = biological target: Cytochrome P450 1A2 (Homo sapiens) (UniProt P05177); assay: Cytochrome P450 Family 1 Subfamily A Member 2 (CYP1A2) small molecule antagonists: luciferase reporter qHTS assay (AID 1671199); note: nearly all actives have a fitted effect of over 50% in size; note: potency is the fitted concentration of half-maximal effect
In short: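 Human CYP1A2 activity measured with a P450-Glo proluciferin substrate; compounds in DMSO preincubated 10 min at room temperature with enzyme-substrate mix, then NADPH regeneration system added for 1 h. Luciferin detection reagent, 20 min, luminescence read.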

[11] = biological target: Voltage-gated inwardly rectifying potassium channel KCNH2 (Homo sapiens) (UniProt Q12809); assay: Human Ether-a-go-go-Related Gene (hERG) channel small molecule antagonists: fluorescence cell-based qHTS assay (AID 1671200); note: nearly all actives have a fitted effect of over 50% in size; note: potency is the fitted concentration of half-maximal effect
In short: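 Cell line hERG-U2OS; dye FluxOR II, 1 h RT dark; Tl+ stimulus; ex 480/em 540 nm, read each second for 2 min.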

[12] = biological target: Nuclear receptor subfamily 1 group I member 2 (Rattus norvegicus) (UniProt Q9R1A7); assay: Rat pregnane X receptor (rPXR) activation by small molecules, qHTS assay (AID 1346983); conditions: rPXR luciferase reporter cells, One-Glo luminescence, 24 h; max activation: stronger effect = higher value; note: nearly all actives have a fitted effect of over 20% in size
In short: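 Cell-based rPXR activation assay: rPXR cells, 2,000 per well, rested 5hr at 37 C, then exposed to compounds in DMSO for 24 hr at 37 C. Luciferase activity read by One-Glo luminescence after 30 min at room temperature.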

[13] = biological target: Nuclear receptor subfamily 1 group I member 2 (Homo sapiens) (UniProt O75469); assay: CYP3A4 induction through human pregnane X receptor (PXR) by small molecules, qHTS assay (AID 1346984); note: nearly all actives have a fitted effect of over 40% in size
In short: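 DPX-2 cells (HepG2 co-transfected with PXR and CYP3A4 promoter-luciferase) treated with compounds 24 h at 37C; luciferin-IPA CYP3A4 substrate 3uM final added for 3 h, then One-Glo; luminescence read. qHTS format.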

[14] = biological target: Nuclear receptor subfamily 1 group I member 2 (Homo sapiens) (UniProt O75469); assay: Human pregnane X receptor (PXR) activation by small molecules, qHTS assay (AID 1346985); note: nearly all actives have a fitted effect of over 40% in size; note: potency is the fitted concentration of half-maximal effect
In short: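 DPX-2 cells (HepG2 co-transfected with a PXR response element and a CYP3A4-promoter luciferase construct) were seeded at 2,000 per well, rested 5 hr at 37C, then exposed to DMSO-dissolved compounds for 24 hr. Activation was read as luciferase luminescence.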

[15] = biological target: Cytochrome P450 3A4 (Homo sapiens) (UniProt P08684); assay: Cytochrome P450 Family 3 Subfamily A Member 4 (CYP3A4) small molecule antagonists: luciferase reporter qHTS assay (AID 1671201)
In short: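 Room-temperature assay throughout: 10 min compound–enzyme/substrate preincubation, 1 h reaction after NADPH regeneration solution, 20 min detection. Luciferin formed from proluciferin substrate is quantified by luminescence.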

Nuclear receptor subfamily 1 group I member 2 (Homo sapiens), sequence (O75469 whole entry, looked up): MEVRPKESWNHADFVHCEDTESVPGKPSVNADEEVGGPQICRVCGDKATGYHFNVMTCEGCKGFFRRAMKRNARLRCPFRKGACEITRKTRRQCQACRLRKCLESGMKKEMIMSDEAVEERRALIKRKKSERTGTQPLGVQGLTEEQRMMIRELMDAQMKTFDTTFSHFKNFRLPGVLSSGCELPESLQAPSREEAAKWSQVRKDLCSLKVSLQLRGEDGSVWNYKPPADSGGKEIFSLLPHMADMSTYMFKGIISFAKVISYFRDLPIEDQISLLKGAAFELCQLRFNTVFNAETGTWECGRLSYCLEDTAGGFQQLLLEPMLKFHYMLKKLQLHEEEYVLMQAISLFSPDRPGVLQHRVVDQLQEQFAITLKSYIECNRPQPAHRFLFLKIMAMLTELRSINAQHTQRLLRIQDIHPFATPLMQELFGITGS
Cytochrome P450 3A4 (Homo sapiens), sequence (P08684 whole entry, looked up): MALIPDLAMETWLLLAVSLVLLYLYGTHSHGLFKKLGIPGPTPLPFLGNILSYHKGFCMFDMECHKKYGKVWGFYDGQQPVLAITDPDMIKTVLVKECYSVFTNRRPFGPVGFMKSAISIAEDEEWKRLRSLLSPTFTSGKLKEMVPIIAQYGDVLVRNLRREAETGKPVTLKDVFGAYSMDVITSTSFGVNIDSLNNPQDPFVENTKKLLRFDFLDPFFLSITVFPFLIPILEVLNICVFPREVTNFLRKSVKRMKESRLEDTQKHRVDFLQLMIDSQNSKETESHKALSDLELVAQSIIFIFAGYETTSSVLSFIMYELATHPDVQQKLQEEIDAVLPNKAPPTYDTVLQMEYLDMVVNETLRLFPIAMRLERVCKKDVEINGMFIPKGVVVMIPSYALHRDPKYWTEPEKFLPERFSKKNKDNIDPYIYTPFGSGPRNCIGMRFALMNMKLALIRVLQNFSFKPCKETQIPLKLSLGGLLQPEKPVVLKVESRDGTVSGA
Cytochrome P450 1A2 (Homo sapiens), sequence (P05177 whole entry, looked up): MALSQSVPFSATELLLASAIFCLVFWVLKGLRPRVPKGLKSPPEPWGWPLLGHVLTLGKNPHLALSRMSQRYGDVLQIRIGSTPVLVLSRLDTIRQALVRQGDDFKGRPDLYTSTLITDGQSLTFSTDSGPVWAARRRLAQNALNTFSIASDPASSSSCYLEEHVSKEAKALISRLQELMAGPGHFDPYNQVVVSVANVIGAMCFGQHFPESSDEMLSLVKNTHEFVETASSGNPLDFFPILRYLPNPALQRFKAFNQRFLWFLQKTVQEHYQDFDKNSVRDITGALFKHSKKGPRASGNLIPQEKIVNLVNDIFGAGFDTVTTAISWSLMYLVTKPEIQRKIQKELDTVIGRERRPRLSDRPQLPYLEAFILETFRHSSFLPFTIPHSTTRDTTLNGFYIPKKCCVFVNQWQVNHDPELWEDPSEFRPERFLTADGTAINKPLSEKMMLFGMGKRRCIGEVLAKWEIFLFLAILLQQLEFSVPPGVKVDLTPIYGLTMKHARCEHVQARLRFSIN
Cytochrome P450 2D6 (Homo sapiens), sequence (P10635 whole entry, looked up): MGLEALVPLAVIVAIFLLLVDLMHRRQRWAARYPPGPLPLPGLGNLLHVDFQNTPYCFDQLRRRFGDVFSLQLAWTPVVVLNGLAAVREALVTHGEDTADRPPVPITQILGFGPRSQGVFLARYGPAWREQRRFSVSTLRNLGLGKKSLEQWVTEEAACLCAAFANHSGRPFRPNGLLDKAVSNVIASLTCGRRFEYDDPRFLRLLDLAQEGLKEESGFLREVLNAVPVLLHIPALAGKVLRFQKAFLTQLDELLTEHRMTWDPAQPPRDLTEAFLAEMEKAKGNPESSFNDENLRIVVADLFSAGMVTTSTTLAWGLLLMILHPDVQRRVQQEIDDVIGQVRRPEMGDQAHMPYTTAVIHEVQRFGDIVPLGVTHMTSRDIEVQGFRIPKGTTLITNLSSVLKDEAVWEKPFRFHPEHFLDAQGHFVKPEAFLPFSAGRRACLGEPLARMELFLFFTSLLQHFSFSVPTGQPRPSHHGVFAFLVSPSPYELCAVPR
Cytochrome P450 2C9 (Homo sapiens), sequence (P11712 whole entry, looked up): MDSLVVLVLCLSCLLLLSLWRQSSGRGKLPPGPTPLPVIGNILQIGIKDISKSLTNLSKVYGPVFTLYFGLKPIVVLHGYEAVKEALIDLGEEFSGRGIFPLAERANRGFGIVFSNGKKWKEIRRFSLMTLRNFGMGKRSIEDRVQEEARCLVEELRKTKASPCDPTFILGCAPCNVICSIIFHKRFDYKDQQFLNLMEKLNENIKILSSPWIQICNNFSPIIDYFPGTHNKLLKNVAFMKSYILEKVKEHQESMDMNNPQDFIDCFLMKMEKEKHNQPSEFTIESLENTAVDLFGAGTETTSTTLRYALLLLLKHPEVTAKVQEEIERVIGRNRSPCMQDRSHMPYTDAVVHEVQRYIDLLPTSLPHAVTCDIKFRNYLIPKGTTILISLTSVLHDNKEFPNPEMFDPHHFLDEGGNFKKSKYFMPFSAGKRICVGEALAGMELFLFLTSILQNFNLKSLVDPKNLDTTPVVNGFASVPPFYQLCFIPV
Nuclear receptor subfamily 1 group I member 2 (Rattus norvegicus), sequence (Q9R1A7 whole entry, looked up): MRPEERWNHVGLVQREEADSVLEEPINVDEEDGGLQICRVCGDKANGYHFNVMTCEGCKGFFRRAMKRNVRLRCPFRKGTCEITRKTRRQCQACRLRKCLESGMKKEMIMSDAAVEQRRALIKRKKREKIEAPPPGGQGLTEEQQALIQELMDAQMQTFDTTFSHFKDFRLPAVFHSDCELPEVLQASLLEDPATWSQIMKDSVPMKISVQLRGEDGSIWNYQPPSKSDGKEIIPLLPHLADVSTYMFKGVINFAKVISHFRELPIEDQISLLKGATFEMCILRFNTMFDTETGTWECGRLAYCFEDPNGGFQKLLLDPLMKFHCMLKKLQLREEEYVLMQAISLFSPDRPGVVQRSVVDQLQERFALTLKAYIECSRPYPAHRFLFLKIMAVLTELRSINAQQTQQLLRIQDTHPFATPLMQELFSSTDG
Voltage-gated inwardly rectifying potassium channel KCNH2 (Homo sapiens), sequence (Q12809 whole entry, looked up): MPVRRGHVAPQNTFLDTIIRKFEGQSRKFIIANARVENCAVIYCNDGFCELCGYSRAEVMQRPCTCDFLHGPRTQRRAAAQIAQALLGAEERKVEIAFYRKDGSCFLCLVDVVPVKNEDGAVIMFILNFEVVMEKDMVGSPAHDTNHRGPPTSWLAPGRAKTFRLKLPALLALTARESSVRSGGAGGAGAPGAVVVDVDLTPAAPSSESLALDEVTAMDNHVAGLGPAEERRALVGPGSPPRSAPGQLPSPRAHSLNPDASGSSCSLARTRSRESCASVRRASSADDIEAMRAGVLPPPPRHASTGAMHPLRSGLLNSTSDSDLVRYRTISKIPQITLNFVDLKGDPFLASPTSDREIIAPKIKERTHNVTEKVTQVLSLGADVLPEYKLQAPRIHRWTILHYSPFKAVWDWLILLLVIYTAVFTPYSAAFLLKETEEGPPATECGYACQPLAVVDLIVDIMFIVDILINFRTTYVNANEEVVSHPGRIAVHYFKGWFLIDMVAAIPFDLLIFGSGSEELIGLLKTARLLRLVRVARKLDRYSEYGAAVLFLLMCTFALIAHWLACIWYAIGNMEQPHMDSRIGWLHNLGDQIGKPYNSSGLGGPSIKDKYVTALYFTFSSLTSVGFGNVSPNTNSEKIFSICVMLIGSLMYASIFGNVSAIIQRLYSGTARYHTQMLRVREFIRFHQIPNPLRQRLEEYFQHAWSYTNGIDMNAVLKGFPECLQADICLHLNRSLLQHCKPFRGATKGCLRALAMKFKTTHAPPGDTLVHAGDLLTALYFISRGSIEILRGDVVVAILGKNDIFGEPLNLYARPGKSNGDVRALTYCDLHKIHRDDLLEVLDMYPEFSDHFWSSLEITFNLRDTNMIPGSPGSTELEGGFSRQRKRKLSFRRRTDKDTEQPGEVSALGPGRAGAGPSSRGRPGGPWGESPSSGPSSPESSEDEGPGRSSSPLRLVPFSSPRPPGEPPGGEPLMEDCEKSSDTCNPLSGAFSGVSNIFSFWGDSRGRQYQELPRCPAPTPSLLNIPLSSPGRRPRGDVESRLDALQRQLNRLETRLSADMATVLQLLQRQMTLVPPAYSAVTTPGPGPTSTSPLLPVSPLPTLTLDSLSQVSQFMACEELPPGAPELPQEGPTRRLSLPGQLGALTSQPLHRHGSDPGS
Cytochrome P450 2C19 (Homo sapiens), sequence (P33261 whole entry, looked up): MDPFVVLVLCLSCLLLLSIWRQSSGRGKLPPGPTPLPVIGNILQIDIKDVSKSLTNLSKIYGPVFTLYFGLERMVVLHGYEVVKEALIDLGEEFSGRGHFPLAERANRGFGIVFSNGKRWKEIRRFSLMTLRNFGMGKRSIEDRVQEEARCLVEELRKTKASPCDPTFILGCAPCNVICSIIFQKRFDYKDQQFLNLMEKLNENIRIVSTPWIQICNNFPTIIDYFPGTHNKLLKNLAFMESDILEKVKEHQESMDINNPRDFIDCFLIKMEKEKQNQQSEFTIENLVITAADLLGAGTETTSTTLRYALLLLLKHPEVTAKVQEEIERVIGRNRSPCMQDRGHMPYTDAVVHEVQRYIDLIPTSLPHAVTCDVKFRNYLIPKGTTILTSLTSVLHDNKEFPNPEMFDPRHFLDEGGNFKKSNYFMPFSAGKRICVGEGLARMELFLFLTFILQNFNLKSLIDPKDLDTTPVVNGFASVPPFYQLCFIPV

Row | Structure (SMILES) | Potency [1] | Potency [2] | Potency [3] | outcome [4] | Potency [5] | Potency [6] | Potency [7] | Potency [8] | Potency [9] | Potency [10] | Potency [11] | max activation [12] | Potency [13] | Potency [14] | Potency [15]
1 | O=c1c(-c2ccc(O)cc2)coc2cc(O)cc(O)c12 | inactive | inactive | 60.1 µM (active) and 48.6 µM (active) | inactive | inactive | 47.7 µM (active) and 30.6 µM (active) and 29.8 µM (active) | inactive | 55.5 µM (active) and 89.4 µM (active) | 55.5 µM (active) and 71 µM (active) and inactive | 19.7 µM (active) and 39.9 µM (active) | inactive | – | – | – | –
2 | CCCCCCCCOc1ccc(C(=O)c2ccccc2)c(O)c1 | inactive | inactive | inactive | inactive | inactive | inactive | inactive | inactive and 35.6 µM (active) | 12.6 µM (active) | inactive | – | -2.91% (inactive) | inactive | inactive | inactive
3 | O=C1OC(c2ccc(O)cc2)(c2ccc(O)cc2)c2ccccc21 | 50.1 µM (active) and inactive | inactive | 30.4 µM (active) and inactive | inactive | inactive | 48.2 µM (active) and 27.3 µM (active) and 23.7 µM (active) | 71 µM (active) and inactive | 28.1 µM (active) and 17.8 µM (active) and 11 µM (active) | 19.9 µM (active) and 20 µM (active) and 12.3 µM (active) | 56 µM (active) and inactive | inactive and 38.9 µM (active) | – | – | – | –
4 | CC(O)COc1ccccc1 (configuration not stated) | inactive | inactive | inactive | inactive | inactive | inactive | inactive | inactive | inactive | inactive | inactive | -1.1% (inactive) | inactive | inactive | inactive
5 | CCN(CC)CCOC(=O)c1ccc(N)cc1 | – | inactive | inactive | inactive | inactive | inactive | 5.95 µM (active) and 15.5 µM (active) | inactive | inactive | inactive | – | -0.318% (inactive) | inactive | inactive | inactive
6 | COCCOCCOC | inactive | inactive | inactive | inactive | inactive | 61.3 µM (active) and inactive | inactive | inactive | inactive | inactive | – | – | – | – | inactive
7 | CCCCOCCOCCOC(C)=O | inactive | inactive | inactive | inactive | inactive | inactive | inactive | inactive | inactive | inactive | – | – | – | – | inactive
8 | C/C=C/c1ccc(O)c(OC)c1 | – | inactive | inactive | inactive | inactive | inactive | inactive | 7.96 µM (active) and 39.9 µM (active) and 8.71 µM (active) | 2.83 µM (active) and 20 µM (active) and 13.8 µM (active) | 20 µM (active) and 22.4 µM (active) and 11.5 µM (active) | – | 6.95% (inactive) | inactive | inactive | –
9 | CC(=O)c1ccc(S(=O)(=O)NC(=O)NC2CCCCC2)cc1 | inactive | inactive | inactive | inactive | inactive | inactive | 31.6 µM (active) and inactive | inactive | 31.6 µM (active) and 31.7 µM (active) and 17.4 µM (active) | inactive | – | – | – | – | inactive
10 | CCCCOC(=O)CCCCCCCCC(=O)OCCCC | inactive | inactive | inactive | inactive | inactive | inactive | inactive | inactive | 28.3 µM (active) | inactive | inactive | – | – | – | inactive
11 | CCN1CCCC1=O | – | inactive | inactive | inactive | inactive | inactive | inactive | inactive | inactive | inactive | – | 3.15% (inactive) | inactive | inactive | inactive
12 | Cc1cnc(NC(=O)C2=C(O)c3ccccc3S(=O)(=O)N2C)s1 | inactive | inactive | 61.3 µM (active) and inactive | inactive | inactive | – | inactive | inactive | 7.98 µM (active) and 11.2 µM (active) and 12.3 µM (active) | inactive | inactive | – | – | – | –
13 | CC(C)(C)CC(C)(C)c1ccc(O)c(-n2nc3ccccc3n2)c1 | – | inactive | inactive | inactive | inactive | 27.7 µM (active) and 11.9 µM (active) | 40.5 µM (active) and inactive | 36.1 µM (active) and 20 µM (active) | 20.3 µM (active) and 10 µM (active) and 12.3 µM (active) | – | inactive | -2.63% (inactive) | inactive | 7.94 µM (active) | inactive
